Results on 40 compounds are retold here after PubChem BioAssay (EPA / NIEHS).

Activity calls are given as the source filed them. The calls were made as follows: active = hit-call score of the fitted dose curve at least 0.9, where 1 is the maximum; inactive = score below 0.9.

The target in the test is CCAAT/enhancer-binding protein beta (Homo sapiens) (UniProt P17676). The test can be described thus: ATG_C_EBP_CIS: Attagene CIS-FACTORIAL HepG2 Assay for human CCAAT/Enhancer Binding Protein (C/EBP) beta (AID 2282927). Conditions: HepG2 Attagene cis-factorial transcription factor reporter; actives raise or lower the signal. On the procedure: ATG_CIS is a cell-based, multiplexed-readout assay that uses HepG2, a human liver cell line, with measurements taken at 24 hours after chemical dosing in a 24-well plate.ATG_C_EBP_CIS is one of 52 assay component(s) measured or calculated from the ATG_CIS assay. It is designed to make measurements of mRNA induction, a form of inducible reporter, as detected with fluorescence intensity signals by Reverse transcription polymerase chain reaction (RT-PCR) and Capillary electrophoresis technology.Data from the assay component ATG_C_EBP_CIS was analyzed into 1 assay endpoint. This assay endpoint, ATG_C_EBP_CIS, was analyzed with bidirectional fitting relative to DMSO as the negative control and baseline of activity. Using a type of inducible reporter, measures of mRNA for gain or loss-of-signal activity can be used to understand the reporter gene at the transcription factor-level as they relate to the gene CEBPB. Furthermore, this assay endpoint can be referred to as a primary readout, because this assay has produced multiple assay endpoints where this one serves a reporter gene function. To generalize the intended target to other relatable targets, this assay endpoint is annotated to the dna binding intended target family, where the subfamily is basic leucine zipper.
Sequence of CCAAT/enhancer-binding protein beta (Homo sapiens) (P17676 whole entry, looked up): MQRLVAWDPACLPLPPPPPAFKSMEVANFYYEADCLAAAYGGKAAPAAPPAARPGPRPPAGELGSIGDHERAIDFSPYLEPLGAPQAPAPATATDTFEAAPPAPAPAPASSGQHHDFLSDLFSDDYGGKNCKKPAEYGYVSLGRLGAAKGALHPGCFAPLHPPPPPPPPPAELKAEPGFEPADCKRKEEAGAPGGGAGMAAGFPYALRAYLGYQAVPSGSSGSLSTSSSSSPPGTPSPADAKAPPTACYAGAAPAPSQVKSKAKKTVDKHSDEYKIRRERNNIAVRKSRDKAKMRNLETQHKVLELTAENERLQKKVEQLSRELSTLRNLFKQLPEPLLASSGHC
Human liver HepG2 cells are transiently transfected with multiple reporter transcription units (MRTUs) in 6-well plates using FuGene 6 reagent (Roche; 3 ml FuGene/1 mg DNA). The MRTU constructs are regulated by a cis-regulating element (promoter). […] A major difference between the CIS and TRANS system is that in CIS activities of endogenous TFs are measured, whereas the TRANS assay evaluates changes in activities of exogenous, chimeric NR-Gal4 proteins. […] At the end of 24 hour incubation, total RNA was isolated using TriZol reagent (Invitrogen). The isolated RNA is then reverse-transcribed using oligo(dT) primer and Mo-MLV reverse transcriptase (Invitrogen) with DNAse I (Ambion) treatment for 30 min. The one-tenth of the produced cDNA was amplified by PCR using Taq DNA polymerase (Invitrogen) and two reporter sequence-specific primers. The PCR products were fluorescently labeled by primer extension with 6-arboxyfluorescein (6-FAM) 5'-labeled reporter sequence-specific primer (2 min at 95 C, 20 s at 68 C and 10 min at 72 C) and these products were digested with 5U of HpaI (New England Biolabs) for 2h at 37 C. The fragments were purified using Qiaquick PCR columns (Qiagen), analyzed on an ABI 3130xL genetic analyzer (Applied Biosystems) with peak positions identified by using a set of X-rhodamine (ROX)-labeled MapMarker1000 molecular weight standards (BioVentures). The raw capillary electrophoresis data was processed using Attagraph software (Attagene).
In the case of `Nc1ccc(Nc2ccccc2)cc1`, the outcome was inactive.
The same measure for `CCCC(=O)OCC`: “inactive”.
The same measure for `O=C(O)c1cccc(Oc2ccccc2)c1`: “inactive”.
Regarding `CCn1nc(Cc2ccccc2)cc1C1CCN(C[C@H]2C[C@H](N(C)[C@@H](C(=O)O)C(C)C)C[C@@H]2c2cccc(F)c2)CC1`, the outcome was inactive.
The same measure for `CN(C)c1ccc(Cc2ccc(N(C)C)cc2)cc1`: “inactive”; for `COc1cccc(-c2ccc(/C=C\CN3CCCCCC3)cc2Cl)c1`: “inactive”; for `CCOCCO`: “inactive”.
As for `CC[C@H](C)C(=O)O[C@H]1C[C@@H](C)C=C2C=C[C@H](C)[C@H](CC[C@@H]3C[C@@H](O)CC(=O)O3)[C@H]21`, the outcome was inactive.
The value for `Cc1ccc(N)cc1O` was “inactive”; that for `CCOCCOCCOCCO` was “inactive”; that for `Cn1cnc([N+](=O)[O-])c1Sc1ncnc2nc[nH]c12` was “inactive”.
On to `COCCOc1cc2cc(C(=O)NC3CCN(C(C)C)CC3)n(CC(=O)Nc3ccc(Cl)cn3)c2cn1`, for which the result was inactive.
Regarding `CCOC(=O)CC(CC(=O)OCC)(OC(C)=O)C(=O)OCC`, the outcome was inactive.
The value for `C1=CCCC=CCCC=CCC1` was “inactive”; that for `CCCCCCc1ccc(O)cc1O` was “inactive”; that for `Cc1[nH]cnc1C[C@H]1CCc2c(C)c3ccccc3n2C1=O` was “inactive”.
As to `Cn1c(=O)c2c(ncn2C)n(C)c1=O`, the result was inactive.
With `CCCN(C1CCN(C(=O)C2CCNCC2)CC1)[C@@H]1CCc2ccc(OC)cc2C1`, the result was inactive.
The value for `COc1ccc(-n2nc(C(F)F)cc2-c2ccc(S(C)=O)cc2)cc1` (stereo not given) was “inactive”.
The value for `CCN(C(=O)c1cc(C)cc(OC[C@H](C)Nc2ccncc2)c1)C(C)C` was “inactive”; that for `C=CCCCCCCCCC(=O)O` was “inactive”; that for `O=c1[nH]c2ccc(S(=O)CCN3CCC(Cc4ccc(F)cc4)CC3)cc2o1` (stereo not given) was “inactive”.
The same measure for `C1N2CN3CN1CN(C2)C3`: “inactive”; for `CC(C)=CCCC(C)CCO` (stereo not given): “inactive”; for `Clc1nc(Cl)c(Cl)c(Cl)c1Cl`: “inactive”.
In the case of `CC[C@H]1OC(=O)[C@H](C)[C@@H](O[C@H]2C[C@@](C)(OC)[C@@H](O)[C@H](C)O2)[C@H](C)[C@@H](O[C@@H]2O[C@H](C)C[C@H](N(C)C)[C@H]2O)[C@](C)(O)C[C@@H](C)C(=O)[C@H](C)[C@@H](O)[C@]1(C)O`, the outcome was inactive.
In the case of `CC(C)=CCC/C(C)=C\CO`, the outcome was inactive.
The same measure for `O=C(O)CCN(C1(C(=O)NO)CCCC1)S(=O)(=O)c1ccc(Oc2ccc(F)cc2)cc1`: “inactive”; for `CNCc1ccc(NC(=O)c2c[nH]c3c2C(=O)CCC3)cc1`: “inactive”; for `COC(=O)c1c(Cl)c(Cl)c(C(=O)OC)c(Cl)c1Cl`: “inactive”.
`Nc1nc2ncc(CNc3ccc(C(=O)N[C@@H](CCC(=O)O)C(=O)O)cc3)nc2c(=O)[nH]1`: the result was inactive.
Take `CC(C)CCCCCCCOC(=O)CCCCC(=O)OCCCCCCCC(C)C`: the result was inactive.
The value for `CC(C)(O)c1coc(S(=O)(=O)NC(=O)Nc2c3c(cc4c2CCC4)CCC3)c1` was “inactive”.
The same measure for `CCCCCCCCO`: “inactive”; for `CCC(C)(C)C(=O)O[C@H]1C[C@@H](C)C=C2C=C[C@H](C)[C@H](CC[C@@H]3C[C@@H](O)CC(=O)O3)[C@H]21`: “inactive”.
The value for `O=C1CCC(N2C(=O)c3ccccc3C2=O)C(=O)N1` (stereo not given) was “inactive”.
For the compound `COc1ccc(/C=C/S(=O)(=O)NC(=O)c2ccc(C)cc2Cl)cc1`, the outcome was inactive.
The same measure for `CC(=O)OC[C@H]1O[C@@](COC(C)=O)(O[C@H]2O[C@H](COC(C)=O)[C@@H](OC(C)=O)[C@H](OC(C)=O)[C@H]2OC(C)=O)[C@@H](OC(C)=O)[C@@H]1OC(C)=O`: “inactive”; for `CCCCC(CC)COC(=O)c1ccc(C(=O)OCC(CC)CCCC)cc1` (stereo not given): “inactive”.
`CNS(=O)(=O)c1cc(C(=O)N2CCC(CCN3C4CCC3CC(n3c(C)nc5ccccc53)C4)(c3cccc(F)c3)CC2)c(Cl)cc1F` (stereo not given): the outcome was inactive.
